Results from PubChem BioAssay (NCATS).
Inconclusive results are not listed. Calls of active or inactive are those of the source. The call rests on the fitted dose curve; in most records, active means well fitted cell-killing curve with a large enough effect; inconclusive means small, poorly fitted or top-dose-only effect; inactive means flat fitted curve, though single readings scatter.

Experiments:
[1] = Cell Viability - LYMP2-020 (AID 986); further: series mostly up to about 92 µM; nearly all actives have a fitted effect of over 55% in size
How it was run: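 Human lymphoblastoid cells, 2500/well, were pre-incubated 5 hr at 37 C, then exposed to compounds for 24 hr at 37 C in complete medium. Intracellular ATP was read by CellTiter-Glo luminescence, and AC50 was derived by Hill fitting of concentration-response data.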

[2] = Cell Viability - LYMP2-022 (AID 987); further: nearly all actives have a fitted effect of over 55% in size
How it was run: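 Human lymphoblastoid cells, 2500/well, preincubated 5 hr at 37 C, then exposed to compounds over a concentration range for 24 hr at 37 C in complete medium. Viability read as intracellular ATP by CellTiter-Glo luminescence after 30 min at room temperature; AC50 from Hill fits.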

[3] = Cell Viability - LYMP2-024 (AID 988); further: nearly all actives have a fitted effect of over 60% in size
How it was run: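 Human lymphoblastoid cells (2500/well) in complete medium were preincubated 5 hr at 37 C, then exposed to compounds for 24 hr at 37 C. Intracellular ATP was read by CellTiter-Glo luminescence; AC50 from Hill-equation fits of concentration-response data.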

[4] = Cell Viability - LYMP2-026 (AID 989); further: nearly all actives have a fitted effect of over 50% in size
How it was run: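 Human lymphoblastoid cells (2500/well) in complete medium were preincubated 5 hr at 37 C, then exposed to compounds for 24 hr at 37 C. Cellular ATP was read by CellTiter-Glo luminescence; AC50 from Hill-equation fits of concentration-response data.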

[5] = Cell Viability - LYMP1-002 - Assay at 24 hr (AID 993)
How it was run: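 Human lymphoblastoid LYMP1-002 cells, 2500/well in complete medium, were treated with compounds for 24 h at 37 C; intracellular ATP was read by CellTiter-Glo luminescence. AC50 values came from Hill-equation fits of qHTS concentration-response data.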

[6] = Cell Viability - LYMP1-002 - Assay at 40 hr (AID 994); further: nearly all actives have a fitted effect of over 60% in size
How it was run: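 Human lymphoblastoid cells, 2500/well in complete medium, were preincubated 5 hr at 37 C, then exposed to compounds for 40 hr at 37 C. Intracellular ATP was read by CellTiter-Glo luminescence after 30 min at room temperature; AC50 from Hill-equation fits.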

Measured: outcome

C=C(C)[C@H]1CC=C(C)C(=O)C1
inactive: all assays above
